# Values joined by “and” are separate entries in the source; they are usually repeats but may differ in a detail not shown here. Equal values may be shown once. Results filed as inconclusive are left out. Unmarked numbers belong to inactive results. Active and inactive are the calls of the source. Calls come from the whole dose curve; as a rule, active = well fitted inhibition curve with a large enough effect; inconclusive = small, poorly fitted or top-dose-only effect; inactive = flat fitted curve, though single readings scatter.
# Tested on: astro (control astrocytes)
# Experiment: Drug repurposing screens with cells derived from glioblastoma tumor samples (AID 1345199); note: nearly all actives have a fitted effect of over 40% in size
# Details: viability, ATP luminescence, 48 h; series mostly up to 45.9 µM; activity, negative = cell killing: at the top concentration
# Protocol: CD133+ cells were isolated from GBM patient biopsies and cultured as neurospheres. Neurospheres from four patients were used to screen the NCATS pharmaceutical collection (NPC) library of approved drugs and bioactive compounds. […] The neurospheres were incubated with drugs for 48 hours in 1536-well format, then assayed with an ATP content cell viability assay. […] These hits were cherry picked to confirm activity in the four original GBM lines screened plus three other slower growing GMB lines (unable to yield enough cells for a full primary screen). Variable activities of the confirmed primary hits in the different GBM patient lines were observed. The patient line 206 responded to the greatest number of compounds and line 923 responded to the least amount of active compounds.
# % is set by controls: 0 for no effect and ±100 for the full control effect; potency is the fitted concentration of half-maximal effect.
Compound,"activity, negative = cell killing",Potency
Cc1[nH]cnc1CN1CCc2c(c3ccccc3n2C)C1=O,-25.1%,–
O=c1[nH]c2ccccc2n1CCCN1CCN(C(c2ccccc2)c2ccccc2)CC1,-26.5%,–
CO[C@H]1C[C@@H]2CC[C@@H](C)[C@@](O)(O2)C(=O)C(=O)N2CCCC[C@H]2C(=O)O[C@H]([C@H](C)C[C@@H]2CC[C@@H](O)[C@H](OC)C2)CC(=O)[C@H](C)C=C(C)[C@@H](O)[C@@H](OC)C(=O)[C@H](C)C[C@H](C)/C=C/C=CC=C1C,–,35.5 µM (active)
O=C(O)/C=C/C(O)c1ccc(Cl)cc1 (stereo not given),-3.33%,–
CC(=O)SCC(CC(=O)c1ccc(C)cc1)C(=O)O (stereo not given),-12.7%,–
c1ccc2sc(SSc3nc4ccccc4s3)nc2c1,-2.52%,–
CCCC(=O)OC[C@@H](OC(=O)CCC)[C@@H](OC(=O)CCC)[C@H](Cn1c2nc(=O)[nH]c(=O)c-2nc2cc(C)c(C)cc21)OC(=O)CCC,-11.5%,–
CCOC(=O)c1ccccc1O,–,inactive
CN(C)[C@@H]1C(=O)C(C(=O)NCN2CCCC2)=C(O)[C@@]2(O)C(=O)C3=C(O)c4c(O)cccc4[C@@](C)(O)C3C[C@@H]12 (stereo not given in full),–,inactive
Nc1c(CC(=O)O)cccc1C(=O)c1ccc(Br)cc1,-16.7%,–
CC1(C)C[C@@H]1C(=O)N/C(=C\CCCCSC[C@H](N)C(=O)O)C(=O)O,–,inactive
CC(=O)O[C@H]1C[C@@]2(C)[C@@H](C[C@@H](O)[C@H]3[C@@]4(C)CC[C@@H](O)[C@@H](C)[C@@H]4CC[C@@]32C)/C1=C(\CCC=C(C)C)C(=O)O,-5.95%,–
CN1[C@@H]2CC[C@H]1CC(OC(c1ccccc1)c1ccccc1)C2 (stereo not given in full),–,inactive
O=C(O)[C@H](CC(=O)N1C[C@H]2CCCC[C@H]2C1)Cc1ccccc1,-9.93%,–
CC(C)Cc1ccc([C@H](C)C(=O)O)cc1,-15%,–
CCCCCCOc1ccccc1C(N)=O,–,14.1 µM (active)
Cc1ccc(O)c(-n2nc3ccccc3n2)c1,-8.32%,–
CC(=O)[C@]1(O)Cc2c(O)c3c(c(O)c2[C@@H](O[C@H]2C[C@H](N)[C@H](O)[C@H](C)O2)C1)C(=O)c1c(O)cccc1C3=O,–,501 nM (active) and 562 nM (active)
C#CC1(O)CC[C@H]2[C@@H]3CCC4=CCCC[C@@H]4[C@H]3CC[C@@]21C (stereo not given in full),-19.8% [at 21.2 µM],–
CC(C(=O)O)c1ccc(C(=O)c2ccccc2)s1 (stereo not given),-21.6% [at 21.2 µM],–

Compound,"activity, negative = cell killing",Potency
CCCCCCCCCCCC(=O)[O][Sn]([CH2]CCC)([CH2]CCC)[O]C(=O)CCCCCCCCCCC,-24.5%,–
CN(C)CCn1nnnc1SCC1=C(C(=O)O)N2C(=O)[C@@H](NC(=O)Cc3csc(N)n3)[C@H]2SC1,-11% [at 21.2 µM],–
CO/N=C(\C(=O)N[C@@H]1C(=O)N2C(C(=O)O)=C(COC(C)=O)CS[C@H]12)c1csc(N)n1 (stereo in doubt),-13.1%,–
O=C(/C=C/c1ccccc1)NCCO,-22.7%,–
C[N+](C)(C)CCOP(=O)(O)OP(=O)([O-])OC[C@H]1O[C@@H](n2ccc(N)nc2=O)[C@H](O)[C@@H]1O,–,inactive
C[C@H](O)[C@H](O)[C@H]1CNc2nc(N)[nH]c(=O)c2N1,-12.2%,–
CC1(C)[C@@H](O)CC[C@]2(C)[C@H]3C(=O)C=C4[C@@H]5C[C@@](C)(C(=O)O)CC[C@]5(C)CC[C@@]4(C)[C@]3(C)CC[C@@H]12,–,inactive
COc1ccc(-c2cc(=S)ss2)cc1,-17.9%,–
C=CCN1C(=O)C(CC(C)C)NC1=S (stereo not given),–,inactive
C=C(Nc1ccc(OCC)cc1)Nc1ccc(OCC)cc1,–,inactive
O=C1CN(/N=C/c2ccc([N+](=O)[O-])o2)C(=O)N1,1.52%,–
COc1ccc(/C=C/C(=O)Nc2ccccc2C(=O)O)cc1OC,–,17.8 µM (active)
O=C(O)Cc1cccc(-c2cc(CCCCCCc3ccc(O[C@H]4O[C@H](CO)[C@@H](O)[C@H](O)[C@@H]4O)c(-c4cccc(CC(=O)O)c4)c3)ccc2O[C@H]2O[C@H](CO)[C@@H](O)[C@H](O)[C@@H]2O)c1,-13.2%,–
COC(=O)[C@H]1[C@H]2C[C@@H]3c4[nH]c5cc(OC)ccc5c4CCN3C[C@H]2C[C@@H](OC(=O)/C=C/c2cc(OC)c(OC)c(OC)c2)[C@@H]1OC,-15.8% [at 21.2 µM],–
CC(C(=O)O)c1ccc(C(=O)c2cccs2)cc1 (stereo not given),-6.45% [at 21.2 µM],–
C=CCCCCCCCCC(=O)O,-13.1%,–
N=C1N=C(N)c2cc3ccccc3cc21,–,39.8 µM (active)
CCCOC(=O)c1ccc(O)cc1,–,inactive
NCCO,-13.1% [at 91.6 µM],–
O=C(CCN1CCN(CCO)CC1)N1c2ccccc2Sc2ccc(C(F)(F)F)cc21,-7.61%,–
